What all share (experiment): NCI-60 one-dose screen, 48 h (100 = growth as untreated, 0 = no growth, -100 = all killed)
Conditions in all cases: 10 µM unless noted

Assay [1] relates to HCT-15 colon.
The test system of assay [2] is HT29 colon.
The test system of assay [3] is SNB-75 CNS.
Assay [4] deals with SNB-19 CNS.
Assay [5] has as its system U251 CNS.
The subject of assay [6] is PC-3 prostate.
For assay [7], the system named is SK-MEL-5 melanoma.
For assay [8], the system named is UACC-62 melanoma.
Assay [9] deals with LOX IMVI melanoma.
Assay [10] has as its system SK-MEL-28 melanoma.
The subject of assay [11] is SK-MEL-2 melanoma.
In assay [12] the test system is EKVX NSCLC.
Assay [13] deals with SN12C renal.
For assay [14], the system named is UO-31 renal.
The test system of assay [15] is TK-10 renal.
For assay [16], the system named is ACHN renal.
Assay [17] relates to CAKI-1 renal.
For assay [18], the system named is CCRF-CEM leukemia.
The subject of assay [19] is MOLT-4 leukemia.
In assay [20] the test system is A498 renal.

Each structure is given as a SMILES string. The panel holds about 83,000 compounds, 20% with a hit somewhere; the sample as a whole holds those more often.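 48-hour exposure, single concentration, 96-well plates; percent growth endpoint where 0 means no net growth. Active: below 10.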 Unmarked numbers belong to inactive results. Activity calls are given as the source filed them.

Take `CCCCCCCCCCCCCCCCCCOc1ccccc1CC(=O)OCC[N+](CC)(CC)CC`: the growth in assay [1] was 80.9%; in [2], 13.1%; in [3], 22.5%; in [4] it was 11.4%; in [5] it was 14.4%; in assay [6], 18.3%. For the same compound, the growth in assay [7] was -3.62% (active); in assay [8], 21.4%; in assay [9], -57.6% (active); in [10], 31.5%; in [11] it was -10.1% (active); in assay [12], 43.4%. Also, the growth in [13] is 15.2%; in [14], 89.5%; in [15] it was 38.5%; in [16], 64.4%; in [17], 35.6%; in assay [18], 15.7%. The growth in [19] was 12.8%.

Consider `Nc1ccc(Sc2ccc([N+](=O)[O-])c3nonc23)cc1`, for which the growth was 58.2% in assay [1]; 70.8% in assay [2]; 90.7% in assay [3]; 95.6% in assay [4]; 90.9% in assay [5]; 87.1% in assay [6]. The growth in [7] was 88.1%; in assay [8], 84.5%; in [9] it was 80.3%; in [10], 102%; in assay [11] it was 96.1%; in assay [12], 92.5%. Further, the growth in [13] is 93.7%; in assay [14], 65.6%; in assay [15], 111%; in [16], 23%; in [17] it was 103%; in [20], 80.2%. Further, the growth in assay [19] was 26.8%.

As to `O=C(N/N=C/c1c(Cl)cccc1Cl)c1ccc(C(F)(F)F)nc1Nc1cccc(C(F)(F)F)c1`, the growth in assay [1] is -13.5% (active); in assay [2], 15.6%; in assay [3], 48.8%; in assay [4] it was 19.6%; in assay [5], 2.92% (active); in assay [6], 7.85% (active). For the same compound, the growth was 7.65% (active) in assay [7]; -3.04% (active) in [8]; 3.01% (active) in assay [9]; 36.6% in assay [10]; 26% in [11]; 16.9% in [12]. In addition, the growth is 1.33% (active) in assay [13]; 1.91% (active) in assay [14]; 1.46% (active) in assay [15]; -15.7% (active) in assay [16]; 13.8% in assay [17]; -5.26% (active) in [20]. The growth in assay [19] was -12.9% (active).

Regarding `CNCCCC12CCC(c3ccccc31)c1ccccc12`, the growth was 95.4% in assay [1]; 60.4% in assay [2]; 60.2% in assay [3]; 91.5% in assay [4]; 81.1% in assay [5]; 71.9% in assay [6]. Also, the growth in [7] is 75.3%; in assay [8], 90.9%; in [9], 79.6%; in [10], 87.4%; in assay [11], 100%; in assay [12], 87.9%. The growth in [13] was 73.4%; in assay [14], 58%; in assay [15], 80.2%; in [16], 80.6%; in [17] it was 83.4%; in [20], 93.7%. In assay [19], the growth is 89.6%.

Take `Cc1cc2[nH]c(=O)c3c4ncccc4cn3c2cc1C`: the growth was 5.25% (active) in assay [1]; -23.7% (active) in assay [2]; 99.4% in [3]; 50.2% in [4]; 24.1% in assay [5]; 57.1% in assay [6]. Moreover, the growth in assay [7] was 70%; in assay [8], -8.94% (active); in assay [9] it was -83.3% (active); in assay [10] it was 95.1%; in assay [11], 93.8%; in [12], 60.9%. Besides, the growth was 39.3% in assay [13]; 37.1% in assay [14]; 18.1% in assay [15]; 32.2% in assay [16]; -24.7% (active) in [17]; 105% in assay [20]. Besides, the growth in [19] is 19.4%.

For the compound `COc1c(B(O)O)cc(F)cc1-c1nc2ccc3[nH]ncc3c2c2c1CCCC2`, the growth was 3.63% (active) in [1]; 13% in assay [2]; -94.5% (active) in assay [3]; 11.3% in assay [4]; 11.8% in assay [5]; 13.3% in assay [6]. The growth was 17.1% in assay [7]; 20.6% in [8]; 2.28% (active) in assay [9]; 21.3% in [10]; 18.7% in assay [11]; 10.2% in [12]. The growth in assay [13] was 11.6%; in [14], 5.35% (active); in [15], 21.5%; in assay [16] it was 9.67% (active); in [17], -5.6% (active); in assay [20] it was -67.9% (active). The growth in assay [18] was 10.9%; in assay [19], 9.89% (active).

For the compound `Nc1ccccc1-c1cc2c(c3c1[nH]c1ccccc13)CCCCC2`, the growth in [1] was 86.9%; in assay [2] it was 88%; in assay [3] it was 105%; in assay [4], 104%; in assay [5], 103%; in assay [6], 92.1%. The growth is 93.8% in [7]; 95.4% in [8]; 86.7% in [9]; 107% in [10]; 92.5% in [11]; 89.9% in [12]. In addition, the growth in assay [13] was 99.7%; in assay [14], 96.7%; in assay [15], 101%; in assay [16], 107%; in assay [17] it was 114%; in assay [20] it was 119%. For the same compound, the growth in assay [19] is 90.8%.

The values above are taken from PubChem BioAssay (NCI).
